This is an account of results in ChEMBL document CHEMBL2218924, “A broad activity screen in support of a chemogenomic map for kinase signalling research and drug discovery” (Biochem J, 2013).

Test [1] has as its target T1, Serine/threonine-protein kinase TBK1 (Homo sapiens) (UniProt Q9UHD2).
T1 sequence (whole entry): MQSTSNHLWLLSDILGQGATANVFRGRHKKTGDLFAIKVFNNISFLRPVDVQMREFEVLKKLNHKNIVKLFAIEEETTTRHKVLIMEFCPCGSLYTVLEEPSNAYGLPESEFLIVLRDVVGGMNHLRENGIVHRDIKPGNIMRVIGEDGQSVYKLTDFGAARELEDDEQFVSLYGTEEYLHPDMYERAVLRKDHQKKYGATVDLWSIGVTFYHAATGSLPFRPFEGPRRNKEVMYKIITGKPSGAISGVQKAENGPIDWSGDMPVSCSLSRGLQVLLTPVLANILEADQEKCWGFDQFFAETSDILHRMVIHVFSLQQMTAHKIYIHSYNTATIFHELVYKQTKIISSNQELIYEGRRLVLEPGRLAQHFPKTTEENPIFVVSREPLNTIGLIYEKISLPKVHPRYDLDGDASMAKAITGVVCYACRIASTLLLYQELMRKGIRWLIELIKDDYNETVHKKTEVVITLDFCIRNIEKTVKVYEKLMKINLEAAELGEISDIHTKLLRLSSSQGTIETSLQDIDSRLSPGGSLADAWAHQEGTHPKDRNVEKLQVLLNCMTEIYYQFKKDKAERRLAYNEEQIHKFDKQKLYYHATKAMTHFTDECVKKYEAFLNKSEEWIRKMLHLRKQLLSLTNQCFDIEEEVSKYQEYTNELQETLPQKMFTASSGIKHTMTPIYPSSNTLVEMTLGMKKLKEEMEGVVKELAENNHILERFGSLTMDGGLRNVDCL
To be noted: at 10 µM.

Test [2] has as its target T2, TGF-beta receptor type-1 (Homo sapiens) (UniProt P36897).
T2 sequence (whole entry): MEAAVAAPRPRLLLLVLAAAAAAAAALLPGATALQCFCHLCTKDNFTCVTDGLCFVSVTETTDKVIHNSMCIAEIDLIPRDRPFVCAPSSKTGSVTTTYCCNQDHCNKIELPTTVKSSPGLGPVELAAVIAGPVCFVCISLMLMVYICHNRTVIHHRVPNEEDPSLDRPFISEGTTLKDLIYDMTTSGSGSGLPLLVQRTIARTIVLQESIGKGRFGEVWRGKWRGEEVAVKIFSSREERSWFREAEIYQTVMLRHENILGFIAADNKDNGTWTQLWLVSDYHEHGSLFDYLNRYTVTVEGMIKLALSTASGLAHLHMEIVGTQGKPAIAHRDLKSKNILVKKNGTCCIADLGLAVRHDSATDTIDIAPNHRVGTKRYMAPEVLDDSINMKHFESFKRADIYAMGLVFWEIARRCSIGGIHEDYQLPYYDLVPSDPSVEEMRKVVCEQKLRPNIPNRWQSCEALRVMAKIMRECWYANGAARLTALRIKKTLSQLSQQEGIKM
To be noted: at 1 µM.

Test [3] deals with T2, TGF-beta receptor type-1 (Homo sapiens). The conditions noted are these: at 10 µM.
In test [4] the target is Insulin-like growth factor 1 receptor (Homo sapiens) (UniProt P08069). The conditions noted are these: at 1 µM.
Sequence of Insulin-like growth factor 1 receptor (Homo sapiens) (P08069 31-736 limits assumed): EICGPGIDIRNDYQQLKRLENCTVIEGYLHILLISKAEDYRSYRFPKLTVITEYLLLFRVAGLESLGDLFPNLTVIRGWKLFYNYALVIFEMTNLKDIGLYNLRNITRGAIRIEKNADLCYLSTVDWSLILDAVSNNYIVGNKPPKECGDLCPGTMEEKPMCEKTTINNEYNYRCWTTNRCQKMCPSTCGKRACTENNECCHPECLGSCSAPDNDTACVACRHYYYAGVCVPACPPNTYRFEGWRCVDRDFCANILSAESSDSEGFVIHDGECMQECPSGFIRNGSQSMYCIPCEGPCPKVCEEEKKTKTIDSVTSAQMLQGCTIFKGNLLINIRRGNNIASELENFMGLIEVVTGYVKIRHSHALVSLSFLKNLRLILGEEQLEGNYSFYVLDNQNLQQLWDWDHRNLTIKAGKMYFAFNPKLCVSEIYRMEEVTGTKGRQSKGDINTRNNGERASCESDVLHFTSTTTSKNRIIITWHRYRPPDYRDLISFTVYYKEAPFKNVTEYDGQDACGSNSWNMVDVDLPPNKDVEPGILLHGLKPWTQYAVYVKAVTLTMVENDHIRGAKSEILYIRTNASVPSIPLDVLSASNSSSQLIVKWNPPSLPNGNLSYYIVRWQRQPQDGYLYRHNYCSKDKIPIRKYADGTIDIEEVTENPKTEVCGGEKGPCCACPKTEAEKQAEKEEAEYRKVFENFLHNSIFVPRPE
Sequence of Insulin-like growth factor 1 receptor (Homo sapiens) (P08069 741-1367 limits assumed): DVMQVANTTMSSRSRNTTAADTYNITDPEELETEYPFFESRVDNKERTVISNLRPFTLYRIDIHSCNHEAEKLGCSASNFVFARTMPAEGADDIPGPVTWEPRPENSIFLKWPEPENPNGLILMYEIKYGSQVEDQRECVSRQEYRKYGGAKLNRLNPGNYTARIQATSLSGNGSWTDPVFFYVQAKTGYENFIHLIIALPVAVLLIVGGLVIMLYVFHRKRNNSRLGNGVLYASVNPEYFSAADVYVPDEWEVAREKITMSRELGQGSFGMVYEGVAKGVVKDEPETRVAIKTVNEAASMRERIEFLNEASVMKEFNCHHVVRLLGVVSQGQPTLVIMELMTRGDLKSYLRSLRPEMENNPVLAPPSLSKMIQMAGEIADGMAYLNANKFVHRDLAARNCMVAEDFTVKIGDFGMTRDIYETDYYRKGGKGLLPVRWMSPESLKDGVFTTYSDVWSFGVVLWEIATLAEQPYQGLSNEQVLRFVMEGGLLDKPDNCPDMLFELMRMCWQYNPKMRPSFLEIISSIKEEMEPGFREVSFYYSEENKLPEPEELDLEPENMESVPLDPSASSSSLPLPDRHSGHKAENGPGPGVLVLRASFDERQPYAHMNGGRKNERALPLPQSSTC
For test [5] the target is unchanged. The conditions noted are these: at 10 µM.
Test [6] addresses T3, Inhibitor of nuclear factor kappa-B kinase subunit alpha (Homo sapiens) (UniProt O15111).
T3 sequence (whole entry): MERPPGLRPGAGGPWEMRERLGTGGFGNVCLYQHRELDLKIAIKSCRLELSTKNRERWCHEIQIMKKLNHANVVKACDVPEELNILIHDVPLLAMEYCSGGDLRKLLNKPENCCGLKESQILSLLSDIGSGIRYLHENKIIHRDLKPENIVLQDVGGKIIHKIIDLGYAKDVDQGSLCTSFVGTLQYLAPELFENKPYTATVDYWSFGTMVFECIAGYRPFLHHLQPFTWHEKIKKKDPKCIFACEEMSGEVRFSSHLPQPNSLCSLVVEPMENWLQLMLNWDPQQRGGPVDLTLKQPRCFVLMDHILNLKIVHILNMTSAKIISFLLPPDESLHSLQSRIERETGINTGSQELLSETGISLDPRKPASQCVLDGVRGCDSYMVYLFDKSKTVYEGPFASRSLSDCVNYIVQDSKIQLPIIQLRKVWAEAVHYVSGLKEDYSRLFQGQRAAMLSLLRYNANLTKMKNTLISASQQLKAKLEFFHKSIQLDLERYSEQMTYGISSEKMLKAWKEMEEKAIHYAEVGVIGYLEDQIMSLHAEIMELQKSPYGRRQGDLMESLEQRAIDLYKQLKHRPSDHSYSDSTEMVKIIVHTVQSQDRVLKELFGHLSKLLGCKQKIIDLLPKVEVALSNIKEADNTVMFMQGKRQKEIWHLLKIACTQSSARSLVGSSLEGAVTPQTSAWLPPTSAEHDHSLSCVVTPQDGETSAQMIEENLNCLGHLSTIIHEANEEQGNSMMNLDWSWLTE
To be noted: at 1 µM.

The target in test [7] is T3, Inhibitor of nuclear factor kappa-B kinase subunit alpha (Homo sapiens). The conditions noted are these: at 10 µM.
Test [8] addresses T4, Inhibitor of nuclear factor kappa-B kinase subunit beta (Homo sapiens) (UniProt O14920).
T4 sequence (whole entry): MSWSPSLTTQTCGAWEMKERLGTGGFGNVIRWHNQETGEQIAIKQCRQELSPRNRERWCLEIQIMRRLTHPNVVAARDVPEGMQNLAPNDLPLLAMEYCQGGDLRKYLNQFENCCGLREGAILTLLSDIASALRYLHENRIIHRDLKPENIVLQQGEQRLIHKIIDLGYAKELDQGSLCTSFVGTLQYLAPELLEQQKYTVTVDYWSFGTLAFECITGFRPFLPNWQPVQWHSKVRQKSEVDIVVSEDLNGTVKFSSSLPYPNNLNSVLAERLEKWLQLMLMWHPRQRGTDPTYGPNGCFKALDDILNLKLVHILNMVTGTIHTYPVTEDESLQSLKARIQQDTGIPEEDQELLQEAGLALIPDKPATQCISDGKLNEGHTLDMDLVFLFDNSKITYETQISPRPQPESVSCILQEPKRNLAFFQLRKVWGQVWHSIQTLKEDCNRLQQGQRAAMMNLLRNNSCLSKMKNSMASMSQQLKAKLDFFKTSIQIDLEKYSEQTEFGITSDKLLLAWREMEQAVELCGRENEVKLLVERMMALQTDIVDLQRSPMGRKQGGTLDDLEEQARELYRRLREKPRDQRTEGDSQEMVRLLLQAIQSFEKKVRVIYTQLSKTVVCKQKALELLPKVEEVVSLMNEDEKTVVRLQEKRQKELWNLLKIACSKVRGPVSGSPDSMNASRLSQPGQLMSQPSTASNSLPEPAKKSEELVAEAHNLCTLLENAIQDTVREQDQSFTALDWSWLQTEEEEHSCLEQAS
The conditions noted are these: at 1 µM.

For test [9], the target named is T4, Inhibitor of nuclear factor kappa-B kinase subunit beta (Homo sapiens). The conditions noted are these: at 10 µM.
Test [10] addresses Insulin receptor (Homo sapiens) (UniProt P06213). To be noted: at 1 µM.

In general, residual activity refers to the activity still measured, relative to the control. A low value points to a large loss of activity.

Sequence of Insulin receptor (Homo sapiens) (P06213 28-758 limits assumed): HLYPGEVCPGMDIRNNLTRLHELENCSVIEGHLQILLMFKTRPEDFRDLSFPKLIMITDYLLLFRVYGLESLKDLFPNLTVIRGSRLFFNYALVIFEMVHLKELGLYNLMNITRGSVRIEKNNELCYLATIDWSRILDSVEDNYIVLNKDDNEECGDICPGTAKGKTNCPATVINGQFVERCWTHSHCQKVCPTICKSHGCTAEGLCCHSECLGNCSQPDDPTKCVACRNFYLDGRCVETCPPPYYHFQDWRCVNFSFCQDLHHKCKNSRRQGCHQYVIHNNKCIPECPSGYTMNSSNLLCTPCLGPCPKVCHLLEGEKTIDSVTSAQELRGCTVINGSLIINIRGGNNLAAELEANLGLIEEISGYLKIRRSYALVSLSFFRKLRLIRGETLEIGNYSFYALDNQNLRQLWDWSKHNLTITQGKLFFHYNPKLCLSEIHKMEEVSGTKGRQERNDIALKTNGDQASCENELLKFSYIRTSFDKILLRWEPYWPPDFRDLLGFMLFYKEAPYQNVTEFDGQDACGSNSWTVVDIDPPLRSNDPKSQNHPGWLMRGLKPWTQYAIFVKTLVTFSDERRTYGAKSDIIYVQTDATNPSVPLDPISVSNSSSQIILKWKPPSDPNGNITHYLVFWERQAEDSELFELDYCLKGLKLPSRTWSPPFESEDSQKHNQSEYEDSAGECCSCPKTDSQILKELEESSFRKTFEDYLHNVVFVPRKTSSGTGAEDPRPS
Sequence of Insulin receptor (Homo sapiens) (P06213 763-1382 limits assumed): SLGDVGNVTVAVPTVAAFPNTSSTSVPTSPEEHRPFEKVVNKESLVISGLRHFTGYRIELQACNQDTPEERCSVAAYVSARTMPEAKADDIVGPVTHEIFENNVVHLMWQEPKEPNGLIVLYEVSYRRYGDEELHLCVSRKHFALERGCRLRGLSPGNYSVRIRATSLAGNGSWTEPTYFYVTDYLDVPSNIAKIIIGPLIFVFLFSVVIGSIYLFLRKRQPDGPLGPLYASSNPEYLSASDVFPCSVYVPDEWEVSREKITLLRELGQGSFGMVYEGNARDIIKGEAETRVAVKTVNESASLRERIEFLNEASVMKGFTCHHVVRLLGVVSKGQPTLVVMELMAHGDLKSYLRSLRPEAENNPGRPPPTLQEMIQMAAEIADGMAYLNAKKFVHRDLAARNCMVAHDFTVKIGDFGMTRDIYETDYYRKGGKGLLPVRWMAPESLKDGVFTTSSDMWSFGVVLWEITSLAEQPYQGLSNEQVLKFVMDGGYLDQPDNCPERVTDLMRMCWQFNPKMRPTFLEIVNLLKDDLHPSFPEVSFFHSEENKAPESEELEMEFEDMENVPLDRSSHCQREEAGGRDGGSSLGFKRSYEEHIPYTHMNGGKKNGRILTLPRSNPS

In the case of `Oc1c2ccccc2c2c3c(cccc13)N=N2`, the residual activity in [1] is 11%; in test [2] it was 88%; in test [3] it was 74%; in test [4] it was 92%; in test [5], 49%; in test [6], 57%. The residual activity came out at 21% in test [7], 78% in test [8], 43% in test [9] and 81% in test [10].
